Bioassay records: PubChem BioAssay, National Center for Advancing Translational Sciences (NCATS)
DT40 TDP1 CPT – DT40-hTDP1 cell growth loss with CPT; Potency, µM (top dose mostly 46.2 µM), without a hit: at the highest dose activity change, negative = growth inhibition, usual class: inhibitors; AID 686979; 12% of 420,000 active; chicken DT40 Tdp1-/-;hTDP1 cells + 20 nM CPT, ATP luminescence, 48 h; further: potency means the concentration at half of the fitted maximal effect; nearly all actives have a fitted effect of over 55% in size
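Chicken DT40 Tdp1-/- cells stably complemented with human TDP1 were seeded at 400 cells/well in medium containing 20 nM camptothecin, exposed to pin-transferred compounds, and grown at 37 °C for at least 48 hr. Viability was read as ATP luminescence.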
VP16 counter – Gal4-VP16 reporter inhibition counter-screen | 3.5% of 310,000 active | Potency, µM (highest dose often 53.6 µM), without a hit: at the highest dose activity, negative = inhibition, usual class: inhibitors | Drosophila S2 Gal4-VP16 UAS-luciferase, luminescence, 20 h;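 further: Gal4-VP16 expression switched on by copper sulfate through the metallothionein promoter; potency means the concentration at half of the fitted maximal effect; nearly all actives have a fitted effect of over 50% in size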
IL1B secr inh – blocks inflammasome-driven IL-1 beta release. THP-1 LPS/ATP IL-1B secretion, AlphaLISA, 16 h; active compounds read low. activity change, % at 57.5 µM. 4.7% of 360,000 active. AID 743279; in the data active means activity change below about -50%; inconclusive means mostly about -30% to -49%
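THP-1 cells pretreated 1 hr with compounds (up to 57.5 uM final), then stimulated with LPS (250 ng/mL final) plus ATP (1.25 mM final); secreted IL-1B measured by AlphaLISA after 16 hr, decreased signal indicating inhibition.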
RORg inh – inhibitors of mouse ROR gamma transcriptional activity; Drosophila S2 Gal4-RORgamma UAS-luciferase reporter, 20 h; P51450; 5.4% of 310,000 active; Potency, µM (doses to about 53.6 µM), without a hit: at the top dose activity change, negative = inhibition, most hits filed as inhibitors; AID 2551; further: potency means the concentration at half of the fitted maximal effect; nearly all actives have a fitted effect of over 60% in size
Target sequence (P51450 whole entry, looked up, the tested form may be a part): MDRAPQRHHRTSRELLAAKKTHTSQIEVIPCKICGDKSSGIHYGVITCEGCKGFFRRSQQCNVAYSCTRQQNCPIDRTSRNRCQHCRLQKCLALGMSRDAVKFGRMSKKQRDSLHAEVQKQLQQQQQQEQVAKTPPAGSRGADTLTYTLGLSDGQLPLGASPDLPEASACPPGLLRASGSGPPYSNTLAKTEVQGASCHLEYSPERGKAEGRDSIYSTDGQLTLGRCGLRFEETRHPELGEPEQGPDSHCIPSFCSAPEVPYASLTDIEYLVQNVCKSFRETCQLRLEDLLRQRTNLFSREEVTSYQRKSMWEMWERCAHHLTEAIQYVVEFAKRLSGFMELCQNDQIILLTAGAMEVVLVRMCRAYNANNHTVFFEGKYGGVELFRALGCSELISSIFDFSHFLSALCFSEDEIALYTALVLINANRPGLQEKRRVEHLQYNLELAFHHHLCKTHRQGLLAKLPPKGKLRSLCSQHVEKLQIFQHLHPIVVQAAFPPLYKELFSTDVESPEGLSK
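Drosophila Schneider cells stably carrying a metallothionein-driven Gal4 DBD–ROR gamma fusion and a UAS-Photinus luciferase reporter were exposed to compound for 1 hr, then induced with copper sulfate (700 uM final) for 20 hr at ambient temperature before luminescence reading.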
TDP1 cell noCPT – qHTS for Inhibitors of human tyrosyl-DNA phosphodiesterase 1 (TDP1): qHTS in cells in absence of CPT; AID 686978, 2013; Potency, µM (top dose mostly 46.2 µM), inactives show at the top dose activity change, negative = growth inhibition, most hits filed as inhibitors; DT40 Tdp1-/- hTDP1 cells, no CPT, ATP luminescence, 48 h; 15% of 420,000 active; further: potency means the concentration at half of the fitted maximal effect; nearly all actives have a fitted effect of over 55% in size
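Chicken DT40 Tdp1-/- cells complemented with human TDP1, screened without camptothecin (DMSO vehicle only), 400 cells/well. Compounds pin-transferred, cells incubated at 37 °C for at least 48 hr. Growth read as ATP-dependent luminescence (CellTiter-Glo, 30 min at RT).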
ELG1 DNA repair – blocks ELG1-dependent DNA repair in HEK293T cells. HEK293T ELG1-luciferase reporter, luminescence, 16 h; DNA damage induced by 5-fluorouridine. AID 504467. 2.3% of 330,000 active. Potency, µM (doses to about 46.1 µM), for the others: at the top dose activity change, negative = inhibition, most hits filed as inhibitors; further: potency means the concentration at half of the fitted maximal effect; nearly all actives have a fitted effect of over 55% in size
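Luminescence from the luciferase reporter, measured 30 min after ONE-Glo reagent at room temperature, was the read-out. Beforehand, 2,000 cells per well were exposed for 16 hr at 37 °C to 5-fluorouridine together with compound or vehicle.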
* = called active by the depositor; ? = inconclusive; . = not tested or not shown; [ ] = remark or other dose. Most compounds without a hit are left out; they make up all but 21% or so of the library. Unless noted, the call rests on the fitted dose curve; in most records, active means well fitted curve in the direction sought with a large enough effect; inconclusive means small, poorly fitted or top-dose-only effect, or another doubt; inactive means no such curve, though single readings can be large; an effect the other way counts as inactive or inconclusive. On the % scale 0 is the no-effect control and ±100 the full control effect.

SMILES | DT40 TDP1 CPT | VP16 counter | IL1B secr inh | RORg inh | TDP1 cell noCPT | ELG1 DNA repair
Cc1ccc(-c2cc(C(=O)Nc3nccs3)c3ccccc3n2)o1 | ? | ? | -3.6 | -82.0% | ? | -19.4%
Cc1ccc(Cl)cc1N1CCN(S(=O)(=O)c2ccc3c(c2)NC(=O)C(C)C(=O)N3)CC1 (configuration not stated) | ? | ? | 14.0 | 36.8% | ? | -17.2%
O=C(Cn1c(=O)n(Cc2ccc(C(=O)NCc3ccc4c(c3)OCO4)cc2)c(=O)c2ccccc21)Nc1ccc(F)cc1F | -7.1% | . | . | . | ? | .
CC[N+](C)(C)CCN(Cc1ccc(Cl)cc1)c1ccccn1 | 18.4µM* | -0.9% | -7.2 | -15.1% | 9.2µM* | -19.0%
COc1cc(Nc2cc(C)nc3nc(C)nn23)cc(OC)c1OC | ? | 12.6µM* | -15.3 | -25.4% | -14.6% | ?
O=C1NC(=O)/C(=C\c2ccccc2OCc2cccc([N+](=O)[O-])c2)N1 | -19.6% | -7.3% | 1.3 | 16.8% | -11.9% | ?
O=C(CCNS(=O)(=O)c1ccc(OC(F)(F)F)cc1)NCCc1c[nH]c2ccccc12 | 14.6µM* | . | -7.6 | . | 23.1µM* | -11.3%
CCOC(=O)c1cc(-c2ccccc2)nc2nc(N3CCCCC3)sc12 | ? | -0.9% | 14.6 | 16.9% | ? | ?
O=C(Nc1cnn(Cc2c(Cl)cccc2Cl)c1)C(c1ccccc1)c1ccccc1 | 23.1µM* | 4.9% | -20.2 | 7.9% | 16.4µM* | -26.0%
COCCNC(=O)CCC(=O)N1Cc2cccc(OC)c2Oc2ncccc21 | 0.6% | . | . | . | ? | .
CCCOc1ccc2oc(=O)c3c(c2c1)CCCN3C(=O)CN1CCc2ccccc2C1 | ? | -17.7% | 39.7 | -9.5%[10 µM] | 23.1µM* | ?
CCN(CCCNC(=O)Cn1ncc2c([nH]c3ccc(C)cc32)c1=O)c1cccc(C)c1 | -5.2% | -12.7% | -16.4 | -11.2% | -0.5% | 22.4%
CCOC(=O)CCNC(=O)Nc1ccc2nc(C)n(Cc3ccc(Cl)cc3)c(=O)c2c1 | -23.0% | -2.0% | -7.3 | -13.3% | -4.1% | 14.6µM*
Nc1ccc(-c2cnc(N)c(C(=O)c3cccnc3)n2)cn1 | 1.84µM* | . | -91.2* | . | 3.66µM* | .
c1ccc(-c2cc(NCCN3CCCCC3)c3ccccc3n2)cc1 | 23.1µM* | -16.1% | -99.3* | -14.5% | 16.4µM* | ?
COc1cccc(OC)c1OCCCc1c(C)n[nH]c1C | -21.4% | 1.6% | 0.0 | -34.2% | -7.1% | 7.2%
O=S(=O)(c1ccc(Br)cc1)N1CCOCC1 | -5.2% | . | . | . | -0.3% | .
CCCCOC(=O)c1ccc(NC(=O)c2cc(-c3cccs3)on2)cc1 | -29.3% | . | . | . | ? | .
COc1ccc(C(=O)Nc2cc(OC)ccc2OC)cc1 | -10.5% | 3.8% | -6.2 | 15.0% | -11.5% | ?
COc1cc(OC)c(NC(=S)NCc2ccccc2)cc1Cl | -8.0% | ? | -12.6 | 11.2µM* | -24.5% | -1.4%
CC(=O)c1cccc(NC(=O)C2CC(=O)N(C3CCCC3)C2)c1 (configuration not stated) | 10.4% | . | -1.2 | . | -0.7% | -2.8%
Cc1ccc(Nc2c(-c3cccs3)nc3nc(C)cc(C)n23)cc1 | 23.1µM* | . | . | . | ? | .
COc1cccc(/C=N/NC(=O)CCCC(=O)Nc2ccc(Br)cc2)c1 | 20.6µM* | -6.5% | 4.4 | ? | 20.6µM* | 4.1%
CC1CCN(c2ccc(-c3cccc(NS(=O)(=O)c4ccc(Cl)s4)c3)nn2)CC1 | 8.0% | . | . | . | 0.1% | .
O=C(NCC(c1ccco1)N1CCCC1)c1ccc(Cl)cc1 (configuration not stated) | -7.2% | -1.2% | 9.7 | 0.4% | -5.3% | 0.7%
SMILES | DT40 TDP1 CPT | VP16 counter | IL1B secr inh | RORg inh | TDP1 cell noCPT | ELG1 DNA repair
O=C(Nc1nc2ccccc2s1)c1cccc(S(=O)(=O)N2CCc3ccccc32)c1 | -23.5% | -8.4% | 25.0 | ? | 10.3µM* | -21.6%
COc1ccccc1NS(=O)(=O)c1ccc(NN=C2CCCCC2)c([N+](=O)[O-])c1 | 18.4µM* | -16.1% | 0.0 | ? | 25.9µM* | 20.0%
CC(C)c1ccc(/C=C/C(=O)NC2=NCCS2)cc1 | . | ? | . | 8.91µM* | . | ?
CC(=O)c1cccc(NC(=S)NC(=O)c2ccc(Br)cc2)c1 | -5.3% | 10µM* | 6.0 | 5.62µM* | -13.2% | ?
CC1CCN(c2ncnc3ccccc23)CC1 | 13µM* | ? | -27.4 | ? | 23.1µM* | ?
Cc1ccc(C)c2c1sc(=NC(=O)CN1C(=O)CCC1=O)n2C | ? | 4.2% | 1.5 | -24.0% | 20.6µM* | 2.2%
CCn1c(=O)cc(SCC(=O)Nc2cccc(C)n2)c2ccccc21 | ? | -5.5% | -23.5 | 0.6% | ? | ?
COc1cccc(C(=O)C2CCCN(Cc3cn(C)nc3-c3ccccc3)C2)c1 (configuration not stated) | 23.1µM* | 3.1% | -10.7 | 11.7% | ? | -10.2%
CCOC(=O)c1cc(-c2ccc(OC)cc2)n(CCC(=O)Nc2cccc(C(C)=O)c2)c1C | 16.4µM* | . | . | . | 14.6µM* | .
O=C(CSc1c2c(nc3cc(Cl)ccc13)CCCC2)NCCN1CCOCC1 | ? | 6.4% | -91.5* | 3.8% | ? | -10.2%
CCOC(=O)C1(CCOc2ccccc2)CCN(Cc2cc(OC)ccc2OC)CC1 | ? | -1.0% | -7.3 | 1.2% | 14.6µM* | ?
Cc1cccc(CNc2ncnc3ccc(-c4ccccc4C#N)cc23)c1 | -4.3% | -12.1% | . | -31.4% | -26.9% | .
COc1cc2[nH]c(=O)n(Cc3ccc(C(=O)N4CCN(c5cc(Cl)ccc5C)CC4)cc3)c(=O)c2cc1OC | 2.31µM* | . | . | . | 5.17µM* | .
N#Cc1c(-c2ccc(Cl)cc2)c(-c2ccc(Cl)cc2)nn(CCOC(=O)CCC(=O)O)c1=O | 10.3µM* | . | 13.3 | . | ? | .
CCOC(=O)COc1c(Cl)cc(C2NC(=S)NC(c3ccccc3)=C2C(C)=O)cc1OC (configuration not stated) | -14.7% | -12.8% | -95.3* | -25.7% | -27.5% | -17.8%
Cc1cc(C)c(S(=O)(=O)Nc2ccc(-c3cn4ccccc4n3)cc2)c(C)c1 | ? | -11.2% | ? | 18.0% | ? | ?
c1ccc(SCc2nc(-c3ccncc3)no2)cc1 | -17.4% | 11.2µM* | ? | ? | -28.8% | ?
Cc1ccc(-c2nnc(SCCC(=O)N3CCOCC3)o2)cc1 | -17.9% | -4.4% | -7.0 | 6.31µM* | 11.8% | ?
COc1ccc(C(=O)NCC(c2ccc(N(C)C)cc2)N2CCc3ccccc32)cc1 (configuration not stated) | 7.31µM* | . | . | . | 8.2µM* | .
CC1=C(C)C(O)N(Cc2ccccc2)C1=O (configuration not stated) | -3.8% | 0.1% | 7.7 | 6.3% | 2.4% | 8.6%
COc1ccc(NC(=O)NCc2ccccn2)cc1 | 1.1% | -5.4% | -11.1 | 25.3% | -7.5% | ?
